Data taken from PubChem BioAssay (Tox21).
Several values for one entry are separate records, joined by “and”; a condition that tells them apart may be missing. Equal values may be shown once. Results filed as inconclusive are left out. A number with no mark means an inactive call. Activity calls are given as the source filed them. The call rests on the fitted dose curve; in most records, active means well fitted cell-killing curve with a large enough effect in the repeat runs; inconclusive means weak or mixed curves; inactive means flat fitted curve, though single readings scatter.

Assay: qHTS RealTime-Glo MT Cell Viability Assay in HepG2 cells - 24 hour (AID 1224867); further: nearly all actives have a fitted effect of over 50% in size
Details: RealTime-Glo luminescence; series mostly up to 76.8 µM
Text: U.S. Tox21 Program National Center for Advancing Translational Sciences [NCATS] NIH Chemical Genomics Center [NCGC] U.S. Environmental Protection Agency [EPA] National Institutes of Environmental Health Sciences [NIEHS] National Toxicology Program [NTP] U.S. Food and Drug Administration [FDA] Tox21 Assay Overview: Measure of cell viability is critical in the cell-base assay. Analysis of cell viability is necessary for the characterization of cell responses to cytotoxic drugs and environmental stress. A RealTime-Glo MT Cell Viability Assay to monitor cell viability in real time of continues cell culture during 40 hours of compound treatment was used to screen Tox21 10K library compounds in HepG2 cells. The RealTime-Glo MT Cell Viability Assay is a nonlytic, homogeneous, bioluminescent method to measure cell viability in real time using a simple, plate-based method. The assay involves adding NanoLuc luciferase and a cell-permeant prosubstrate to cells in culture. Viable cells reduce the proprietary prosubstrate to generate a substrate for NanoLuc luciferase. This substrate diffuses from cells into the surrounding culture medium, where it is rapidly used by the NanoLuc Enzyme to produce a luminescent signal. The signal correlates with the number of viable cells, making the assay well suited for cytotoxicity studies.
Tox21 Assay Protocol Summary: The mixture of HepG2 cell suspension and reagents were dispensed at 600cells/6 ul/well in 1536-well tissue culture treated black solid bottom plates using a Multidrop dispenser. After the assay plates were incubated at a 37 C/5% CO2 incubator for 5 hours, 23 nL of compounds dissolved in DMSO, positive and negative controls was transferred to the assay plate by a pintool work station. The plates were incubated at 37 C for 40 hours. The luminescence intensity were measured at 0h, 8h, 16h, 24h, 32h and 40h time points using ViewLux plate reader during compound treatment.
On the % scale 0 is the no-effect control and ±100 the full control effect.

| SMILES | outcome | activity change, negative = cytotoxicity |
| --- | --- | --- |
| Oc1cccc2ccccc12 | inactive |  |
| O=c1[nH]c(=O)n([C@H]2C[C@H](O)[C@@H](CO)O2)cc1Br | inactive |  |
| OCCOCCOCCO | inactive |  |
| O=C(O)[C@H](O)[C@@H](O)[C@H](O)[C@H](O)CO | inactive |  |
| CC(c1cc2ccccc2s1)N(O)C(N)=O (stereo not given) | inactive |  |
| CCCCC(CC)COC(=O)CCCCC(=O)OCC(CC)CCCC (stereo not given) | inactive |  |
| O=C=NCCCCCCN=C=O | inactive |  |
| CN(C)CCC(c1ccccc1)c1ccccn1 (stereo not given) | inactive |  |
| O=S(=O)(O)c1ccc2ccccc2c1 | inactive |  |
| O=[N+]([O-])c1ccc(/C=C/c2ccc([N+](=O)[O-])cc2S(=O)(=O)O)c(S(=O)(=O)O)c1 | inactive |  |
| COc1ccc(Cl)cc1C(=O)NCCc1ccc(S(=O)(=O)NC(=O)NC2CCCCC2)cc1 | inactive |  |
| COc1ccc(NC(C)=O)cc1N | inactive |  |
| O=C(OCCOCCOC(=O)c1ccccc1)c1ccccc1 | inactive |  |
| CCC(O)OCCCOC (stereo not given) | inactive |  |
| Cc1occc(=O)c1O | inactive |  |
| C[C@H]1C[C@H]2[C@@H]3CCC4=CC(=O)C=C[C@]4(C)[C@@]3(F)[C@@H](O)C[C@]2(C)[C@@]1(O)C(=O)CO | inactive |  |
| CCC(O)OC(O)CC (stereo not given) | inactive |  |
| COc1cc(Cc2cnc(N)nc2N)cc(OC)c1OC | inactive |  |
| COc1ccc2cc([C@H](C)C(=O)O)ccc2c1 | inactive |  |
| CCOC(=O)NNc1nncc2ccccc12 | inactive |  |

| SMILES | outcome | activity change, negative = cytotoxicity |
| --- | --- | --- |
| C[Si](O[Si](C)(C)C)O[Si](C)(C)C | inactive |  |
| CCN(CC)CCCC(C)Nc1ccnc2cc(Cl)ccc12 (stereo not given) |  | 1.52% [at 6.97 µM] and -6.42% [at 15.8 µM] |
| Cc1cnc(C(=O)NCCc2ccc(S(=O)(=O)NC(=O)NC3CCCCC3)cc2)cn1 | inactive |  |
| CCCCCCCCCCCCc1ccccc1 | inactive |  |
| C=CCOC(=O)c1ccccc1C(=O)OCC=C | inactive |  |
| C=C(C)C(=O)OCCOCCOCCOC(=O)C(=C)C | inactive |  |
| CN(C)CCC(c1ccc(Cl)cc1)c1ccccn1 (stereo not given) | inactive |  |
| C=CCNC(N)=S | inactive |  |
| O=C(CC(C(=O)OC1CCCCC1)S(=O)(=O)O)OC1CCCCC1 (stereo not given) | inactive |  |
| CC(C)(N)CO | inactive |  |
| CCCCCCCCC/C=C/CC1CC(=O)OC1=O (stereo not given) | inactive |  |
| OCCOCCN1CCN(C2=Nc3ccccc3Sc3ccccc32)CC1 | inactive |  |
| C=C(C)C(=O)Nc1ccc(Cl)c(Cl)c1 | inactive |  |
| O=C(O)c1ccc2c(c1)C(=O)OC2=O | inactive |  |
| COCCCOc1ccnc(CS(=O)c2nc3ccccc3[nH]2)c1C (stereo not given) | inactive |  |
| O=C1CCC(N2C(=O)c3ccccc3C2=O)C(=O)N1 (stereo not given) | inactive |  |
| O=c1[nH]nnc2ccccc12 | inactive |  |
| O=C(O)CCCCCCCCCCC(=O)O | inactive |  |
| CCc1cccc(C)c1N | inactive |  |
| CC(=O)c1ccccc1 | inactive |  |
